# From paper PMC7862700, “An all-to-all approach to the identification of sequence-specific readers for epigenetic DNA modifications on cytosine”
# Experiments:
# Assay in all cases: DAPPL (digital affinity profiling via proximity ligation, sequencing); 10 mM Tris-HCl pH 7.5, 50 mM NaCl, 1 mM DTT, 4% glycerol, room temperature, 30 min; GST-TFs on glutathione beads, 16-mer random dsDNA library, 0.1% formaldehyde crosslink after washing; high values mean tight binding
# FEV = biological target: T1, FEV (Homo sapiens, UniProt Q99581 1-238); conditions: protein: recombinant; tags: N-terminal GST; dsDNA, one strand shown
# T1 sequence: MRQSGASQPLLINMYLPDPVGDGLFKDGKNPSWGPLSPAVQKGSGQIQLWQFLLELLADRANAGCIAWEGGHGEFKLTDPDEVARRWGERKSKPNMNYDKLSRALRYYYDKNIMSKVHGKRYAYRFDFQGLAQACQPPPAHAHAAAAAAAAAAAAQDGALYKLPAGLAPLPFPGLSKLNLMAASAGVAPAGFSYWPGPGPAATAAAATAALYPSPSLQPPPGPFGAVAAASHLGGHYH
# Summary of the method: (§1)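 Beads coated with glutathione captured GST-fused human transcription factors that had been expressed in yeast, and the factors were then given DNA barcodes and pooled with a tag-only sample. The pools were incubated with 200 nmole of a random double-stranded 16-mer DNA library in Tris/NaCl/DTT/glycerol buffer for 30 min at room temperature, washed, crosslinked with 0.1% formaldehyde and proximity-ligated with BsaI/T4 ligase at 37 °C for 1 h. PCR amplification and Illumina NextSeq500 sequencing came last. Binding signal is each hexamer's read frequency for a factor divided by its frequency for the tag-only sample.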
# ETV5 = ETV5 (Homo sapiens, UniProt P41161 1-510); conditions: protein: recombinant; tags: N-terminal GST; dsDNA, one strand shown
# Sequence of ETV5 (P41161 whole entry): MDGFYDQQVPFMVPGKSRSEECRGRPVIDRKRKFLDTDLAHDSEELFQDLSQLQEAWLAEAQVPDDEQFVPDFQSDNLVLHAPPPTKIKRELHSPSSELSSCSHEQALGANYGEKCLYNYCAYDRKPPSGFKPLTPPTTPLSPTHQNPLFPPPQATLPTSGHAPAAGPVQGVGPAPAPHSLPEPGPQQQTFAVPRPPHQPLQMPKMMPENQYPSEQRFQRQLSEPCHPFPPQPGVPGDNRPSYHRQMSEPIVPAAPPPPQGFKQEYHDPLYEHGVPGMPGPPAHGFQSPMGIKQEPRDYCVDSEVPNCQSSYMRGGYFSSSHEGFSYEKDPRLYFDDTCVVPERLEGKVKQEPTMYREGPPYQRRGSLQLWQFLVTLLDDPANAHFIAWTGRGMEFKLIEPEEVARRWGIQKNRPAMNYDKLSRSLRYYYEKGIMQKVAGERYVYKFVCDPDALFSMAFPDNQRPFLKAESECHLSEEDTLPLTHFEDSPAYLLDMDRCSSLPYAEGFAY
# Summary of the method: as §1
# HSF1 = HSF1 (Homo sapiens, UniProt Q00613 1-529); conditions: protein: recombinant; tags: N-terminal GST; chain copies: 3; dsDNA, one strand shown
# Sequence of HSF1 (Q00613 whole entry): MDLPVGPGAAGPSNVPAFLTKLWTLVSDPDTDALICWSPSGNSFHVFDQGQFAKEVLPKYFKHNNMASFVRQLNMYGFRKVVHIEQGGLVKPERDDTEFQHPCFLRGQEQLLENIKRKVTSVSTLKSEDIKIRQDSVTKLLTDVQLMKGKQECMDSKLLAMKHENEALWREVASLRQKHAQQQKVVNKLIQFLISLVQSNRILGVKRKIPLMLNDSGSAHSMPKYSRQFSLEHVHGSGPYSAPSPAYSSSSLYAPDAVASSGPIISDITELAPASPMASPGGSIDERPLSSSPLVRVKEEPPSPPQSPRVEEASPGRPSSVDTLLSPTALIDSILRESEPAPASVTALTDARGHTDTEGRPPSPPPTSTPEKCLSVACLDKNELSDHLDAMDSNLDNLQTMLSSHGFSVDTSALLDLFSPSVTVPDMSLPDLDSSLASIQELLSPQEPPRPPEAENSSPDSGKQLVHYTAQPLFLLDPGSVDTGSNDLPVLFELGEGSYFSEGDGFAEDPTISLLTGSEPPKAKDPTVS
# Summary of the method: as §1
# SPIC = biological target: T2, SPIC (Homo sapiens, UniProt Q8N5J4 1-248); conditions: protein: recombinant; tags: N-terminal GST; dsDNA, one strand shown
# T2 sequence: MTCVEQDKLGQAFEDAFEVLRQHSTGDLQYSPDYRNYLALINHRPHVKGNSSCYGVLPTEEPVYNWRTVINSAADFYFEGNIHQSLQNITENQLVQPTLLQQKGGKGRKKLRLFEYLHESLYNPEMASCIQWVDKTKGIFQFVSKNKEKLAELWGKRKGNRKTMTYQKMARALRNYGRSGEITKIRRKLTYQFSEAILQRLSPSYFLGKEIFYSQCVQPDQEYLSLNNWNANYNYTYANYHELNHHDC
# Summary of the method: as §1
# ELF4 = ELF4 (Homo sapiens, UniProt Q99607 1-663); conditions: protein: recombinant; tags: N-terminal GST; dsDNA, one strand shown
# Sequence of ELF4 (Q99607 whole entry): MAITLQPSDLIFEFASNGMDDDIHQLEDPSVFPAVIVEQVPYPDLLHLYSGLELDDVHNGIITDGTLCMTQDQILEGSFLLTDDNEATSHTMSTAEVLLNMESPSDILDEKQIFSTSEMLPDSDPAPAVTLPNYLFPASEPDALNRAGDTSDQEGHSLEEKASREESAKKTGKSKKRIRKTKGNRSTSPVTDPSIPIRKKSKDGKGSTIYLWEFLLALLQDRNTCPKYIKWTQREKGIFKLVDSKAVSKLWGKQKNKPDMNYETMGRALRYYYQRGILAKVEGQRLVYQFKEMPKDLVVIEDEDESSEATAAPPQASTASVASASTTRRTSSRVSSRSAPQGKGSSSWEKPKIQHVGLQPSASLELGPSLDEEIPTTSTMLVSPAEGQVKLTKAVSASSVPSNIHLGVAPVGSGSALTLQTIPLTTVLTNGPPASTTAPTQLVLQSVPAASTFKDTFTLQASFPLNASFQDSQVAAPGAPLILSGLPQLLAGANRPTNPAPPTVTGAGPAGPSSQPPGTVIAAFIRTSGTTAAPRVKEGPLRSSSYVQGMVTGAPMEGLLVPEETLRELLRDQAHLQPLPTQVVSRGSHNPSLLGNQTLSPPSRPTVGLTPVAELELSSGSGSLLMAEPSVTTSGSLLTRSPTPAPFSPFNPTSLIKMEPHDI
# Summary of the method: as §1
# ELK4 = biological target: T3, ELK4 (Homo sapiens, UniProt P28324-2 1-405); conditions: protein: recombinant; tags: N-terminal GST; dsDNA, one strand shown
# T3 sequence: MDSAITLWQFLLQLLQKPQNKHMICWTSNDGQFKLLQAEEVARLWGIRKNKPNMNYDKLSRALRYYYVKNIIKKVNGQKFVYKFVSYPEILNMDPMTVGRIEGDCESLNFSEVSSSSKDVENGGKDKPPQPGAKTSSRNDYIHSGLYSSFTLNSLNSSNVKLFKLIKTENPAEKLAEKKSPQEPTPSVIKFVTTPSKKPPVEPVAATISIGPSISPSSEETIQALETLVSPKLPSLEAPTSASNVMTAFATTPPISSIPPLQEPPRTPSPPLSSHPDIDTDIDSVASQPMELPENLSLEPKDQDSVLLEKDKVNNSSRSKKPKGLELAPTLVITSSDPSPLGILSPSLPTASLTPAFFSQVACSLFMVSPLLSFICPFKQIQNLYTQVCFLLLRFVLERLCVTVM
# Summary of the method: as §1
# ETV2 = biological target: T4, ETV2 (Homo sapiens, UniProt O00321 1-342); conditions: protein: recombinant; tags: N-terminal GST; dsDNA, one strand shown
# T4 sequence: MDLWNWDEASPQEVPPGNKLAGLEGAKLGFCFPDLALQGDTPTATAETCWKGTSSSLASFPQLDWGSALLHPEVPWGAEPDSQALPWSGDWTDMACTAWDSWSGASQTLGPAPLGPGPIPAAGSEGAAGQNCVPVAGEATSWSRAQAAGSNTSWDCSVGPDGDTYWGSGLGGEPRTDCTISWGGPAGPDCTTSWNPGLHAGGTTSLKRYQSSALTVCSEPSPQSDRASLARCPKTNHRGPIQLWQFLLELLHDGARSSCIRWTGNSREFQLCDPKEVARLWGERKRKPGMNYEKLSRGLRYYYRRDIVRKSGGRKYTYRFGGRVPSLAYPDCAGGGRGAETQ
# Summary of the method: as §1
# ELF3 = biological target: T5, ELF3 (Homo sapiens, UniProt P78545 1-371); conditions: protein: recombinant; tags: N-terminal GST; dsDNA, one strand shown
# T5 sequence: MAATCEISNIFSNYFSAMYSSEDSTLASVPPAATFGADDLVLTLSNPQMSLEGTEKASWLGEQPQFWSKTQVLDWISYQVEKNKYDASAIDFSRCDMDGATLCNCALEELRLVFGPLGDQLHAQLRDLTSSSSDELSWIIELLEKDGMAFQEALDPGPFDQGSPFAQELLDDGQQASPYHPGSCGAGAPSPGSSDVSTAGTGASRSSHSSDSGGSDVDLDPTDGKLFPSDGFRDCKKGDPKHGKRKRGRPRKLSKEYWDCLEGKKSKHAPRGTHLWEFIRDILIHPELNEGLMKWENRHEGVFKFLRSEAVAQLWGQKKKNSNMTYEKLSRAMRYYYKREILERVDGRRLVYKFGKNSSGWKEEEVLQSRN
# Summary of the method: as §1
# CRX = CRX (Homo sapiens, UniProt O43186 1-299); conditions: protein: recombinant; tags: N-terminal GST; dsDNA, one strand shown
# Sequence of CRX (O43186 whole entry): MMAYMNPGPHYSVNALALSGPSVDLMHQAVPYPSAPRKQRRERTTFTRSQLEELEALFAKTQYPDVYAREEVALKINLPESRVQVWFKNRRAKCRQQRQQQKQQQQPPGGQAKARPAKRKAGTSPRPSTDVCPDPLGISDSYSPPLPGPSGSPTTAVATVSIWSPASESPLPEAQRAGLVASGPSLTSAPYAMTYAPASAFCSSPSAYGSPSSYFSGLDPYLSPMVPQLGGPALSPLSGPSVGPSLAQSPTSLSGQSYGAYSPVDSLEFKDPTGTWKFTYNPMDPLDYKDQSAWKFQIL
# Summary of the method: as §1
# ETV1 = ETV1 (Homo sapiens, UniProt P50549 1-477); conditions: protein: recombinant; tags: N-terminal GST; dsDNA, one strand shown
# Sequence of ETV1 (P50549 whole entry): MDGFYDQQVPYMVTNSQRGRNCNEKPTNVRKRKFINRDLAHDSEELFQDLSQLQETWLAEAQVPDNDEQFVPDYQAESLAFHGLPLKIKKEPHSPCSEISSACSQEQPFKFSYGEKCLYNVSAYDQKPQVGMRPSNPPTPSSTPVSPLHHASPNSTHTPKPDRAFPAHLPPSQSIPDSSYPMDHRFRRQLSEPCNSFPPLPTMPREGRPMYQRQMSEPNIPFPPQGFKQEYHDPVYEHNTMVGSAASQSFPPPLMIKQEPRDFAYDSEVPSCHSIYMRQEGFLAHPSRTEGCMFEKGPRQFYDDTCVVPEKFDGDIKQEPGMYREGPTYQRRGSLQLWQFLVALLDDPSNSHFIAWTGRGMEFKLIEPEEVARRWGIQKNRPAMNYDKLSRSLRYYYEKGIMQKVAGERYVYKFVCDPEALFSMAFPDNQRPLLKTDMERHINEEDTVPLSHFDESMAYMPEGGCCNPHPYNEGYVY
# Summary of the method: as §1
# ERF = biological target: T6, ERF (Homo sapiens, UniProt P50548 1-548); conditions: protein: recombinant; tags: N-terminal GST; dsDNA, one strand shown
# T6 sequence: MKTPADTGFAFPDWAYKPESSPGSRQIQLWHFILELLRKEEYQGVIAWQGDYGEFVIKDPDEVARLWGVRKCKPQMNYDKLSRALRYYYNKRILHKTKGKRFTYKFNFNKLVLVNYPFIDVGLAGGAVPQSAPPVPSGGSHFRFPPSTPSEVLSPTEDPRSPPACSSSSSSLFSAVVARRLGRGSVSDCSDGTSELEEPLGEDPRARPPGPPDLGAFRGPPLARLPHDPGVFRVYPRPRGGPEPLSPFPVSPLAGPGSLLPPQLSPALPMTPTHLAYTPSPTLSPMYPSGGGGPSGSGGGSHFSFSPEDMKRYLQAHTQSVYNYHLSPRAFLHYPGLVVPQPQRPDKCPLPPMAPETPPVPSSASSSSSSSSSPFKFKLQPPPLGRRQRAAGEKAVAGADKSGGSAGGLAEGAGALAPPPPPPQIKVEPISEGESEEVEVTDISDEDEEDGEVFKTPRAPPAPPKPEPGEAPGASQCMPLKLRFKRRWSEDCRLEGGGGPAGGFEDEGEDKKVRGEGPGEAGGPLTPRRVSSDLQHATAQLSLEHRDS
# Summary of the method: as §1
# ETV3L = biological target: T7, ETV3L (Homo sapiens, UniProt Q6ZN32 1-361); conditions: protein: recombinant; tags: N-terminal GST; dsDNA, one strand shown
# T7 sequence: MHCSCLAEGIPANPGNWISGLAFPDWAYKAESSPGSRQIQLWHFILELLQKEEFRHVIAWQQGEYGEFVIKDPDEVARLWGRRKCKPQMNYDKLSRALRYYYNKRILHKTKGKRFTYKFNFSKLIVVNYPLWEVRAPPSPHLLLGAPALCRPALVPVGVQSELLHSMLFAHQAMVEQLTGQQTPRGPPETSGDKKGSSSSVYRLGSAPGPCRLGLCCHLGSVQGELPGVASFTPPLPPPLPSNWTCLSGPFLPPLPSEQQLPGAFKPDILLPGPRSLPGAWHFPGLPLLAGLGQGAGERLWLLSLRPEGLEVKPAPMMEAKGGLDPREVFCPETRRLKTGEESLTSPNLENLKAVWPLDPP
# Summary of the method: as §1
# ETS2 = biological target: T8, ETS2 (Homo sapiens, UniProt P15036 1-469); conditions: protein: recombinant; tags: N-terminal GST; dsDNA, one strand shown
# T8 sequence: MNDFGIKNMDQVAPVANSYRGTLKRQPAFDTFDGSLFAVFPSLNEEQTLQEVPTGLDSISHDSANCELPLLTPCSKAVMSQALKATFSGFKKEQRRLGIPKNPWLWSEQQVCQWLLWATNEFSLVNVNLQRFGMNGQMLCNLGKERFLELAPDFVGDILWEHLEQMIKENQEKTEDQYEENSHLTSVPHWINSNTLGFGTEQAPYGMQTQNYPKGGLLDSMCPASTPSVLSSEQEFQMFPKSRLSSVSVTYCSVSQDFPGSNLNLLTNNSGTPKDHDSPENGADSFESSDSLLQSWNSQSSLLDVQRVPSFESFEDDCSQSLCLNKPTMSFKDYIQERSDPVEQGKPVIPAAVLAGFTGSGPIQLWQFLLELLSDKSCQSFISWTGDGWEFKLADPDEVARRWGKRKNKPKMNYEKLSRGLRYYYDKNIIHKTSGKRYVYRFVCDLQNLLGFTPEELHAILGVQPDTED
# Summary of the method: as §1
# SPDEF = biological target: T9, SPDEF (Homo sapiens, UniProt O95238 1-335); conditions: protein: recombinant; tags: N-terminal GST; dsDNA, one strand shown
# T9 sequence: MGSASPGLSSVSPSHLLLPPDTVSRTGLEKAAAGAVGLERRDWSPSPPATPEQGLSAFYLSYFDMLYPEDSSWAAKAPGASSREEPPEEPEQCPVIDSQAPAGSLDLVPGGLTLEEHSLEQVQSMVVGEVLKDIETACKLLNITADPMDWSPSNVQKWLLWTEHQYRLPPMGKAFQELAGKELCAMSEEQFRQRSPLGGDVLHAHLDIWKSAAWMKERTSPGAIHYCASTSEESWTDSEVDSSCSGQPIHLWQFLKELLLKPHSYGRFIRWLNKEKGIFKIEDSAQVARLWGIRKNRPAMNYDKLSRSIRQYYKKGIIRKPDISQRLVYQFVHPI
# Summary of the method: as §1
# ETV7 = biological target: T10, ETV7 (Homo sapiens, UniProt Q9Y603 1-341); conditions: protein: recombinant; tags: N-terminal GST; dsDNA, one strand shown
# T10 sequence: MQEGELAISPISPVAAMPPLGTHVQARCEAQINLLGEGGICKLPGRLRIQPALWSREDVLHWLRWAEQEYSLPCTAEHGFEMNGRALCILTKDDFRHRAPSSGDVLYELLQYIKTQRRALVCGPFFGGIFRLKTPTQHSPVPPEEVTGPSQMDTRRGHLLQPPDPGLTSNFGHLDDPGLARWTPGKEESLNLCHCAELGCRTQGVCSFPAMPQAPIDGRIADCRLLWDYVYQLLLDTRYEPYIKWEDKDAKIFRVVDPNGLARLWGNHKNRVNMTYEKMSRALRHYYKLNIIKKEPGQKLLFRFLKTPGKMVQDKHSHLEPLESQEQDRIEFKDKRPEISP
# Summary of the method: as §1
# ELF5 = biological target: T11, ELF5 (Homo sapiens, UniProt Q9UKW6-2 1-255); conditions: protein: recombinant; tags: N-terminal GST; dsDNA, one strand shown
# T11 sequence: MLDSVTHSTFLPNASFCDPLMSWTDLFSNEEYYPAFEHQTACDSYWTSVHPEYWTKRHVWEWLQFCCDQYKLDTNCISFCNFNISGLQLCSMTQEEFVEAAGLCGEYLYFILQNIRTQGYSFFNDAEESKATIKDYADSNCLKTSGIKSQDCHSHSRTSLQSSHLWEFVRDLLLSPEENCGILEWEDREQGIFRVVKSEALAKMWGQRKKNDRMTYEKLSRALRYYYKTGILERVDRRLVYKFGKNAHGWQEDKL
# Summary of the method: as §1
# ETV3 = biological target: T12, ETV3 (Homo sapiens, UniProt P41162-2 1-143); conditions: protein: recombinant; tags: N-terminal GST; dsDNA, one strand shown
# T12 sequence: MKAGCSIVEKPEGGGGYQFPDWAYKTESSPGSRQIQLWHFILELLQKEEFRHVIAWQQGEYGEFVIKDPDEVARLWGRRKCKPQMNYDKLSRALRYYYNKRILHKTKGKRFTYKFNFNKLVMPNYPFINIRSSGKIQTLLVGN
# Summary of the method: as §1
# ETV6 = ETV6 (Homo sapiens, UniProt P41212 1-452); conditions: protein: recombinant; tags: N-terminal GST; dsDNA, one strand shown
# Sequence of ETV6 (P41212 whole entry): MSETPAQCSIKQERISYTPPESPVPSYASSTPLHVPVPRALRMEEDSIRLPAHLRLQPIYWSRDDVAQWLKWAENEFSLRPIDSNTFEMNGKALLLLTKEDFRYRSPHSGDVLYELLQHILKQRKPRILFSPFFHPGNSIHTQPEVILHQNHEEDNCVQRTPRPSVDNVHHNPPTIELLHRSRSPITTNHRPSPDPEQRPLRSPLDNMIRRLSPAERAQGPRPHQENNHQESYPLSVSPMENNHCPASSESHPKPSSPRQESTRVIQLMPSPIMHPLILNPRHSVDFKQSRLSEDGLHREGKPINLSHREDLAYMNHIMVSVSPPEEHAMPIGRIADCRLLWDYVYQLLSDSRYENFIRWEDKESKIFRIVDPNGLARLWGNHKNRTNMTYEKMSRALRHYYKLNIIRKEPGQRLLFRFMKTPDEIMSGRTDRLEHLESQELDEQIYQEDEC
# Summary of the method: as §1
sequence,measurement,setting,value
TTCATC,binding signal,FEV,"1.21 fold enrichment (6-mer frequency, TF over GST control)"
same,binding signal,ETV5,"1.28 fold enrichment (6-mer frequency, TF over GST control)"
same,binding signal,HSF1,"1.29 fold enrichment (6-mer frequency, TF over GST control)"
same,binding signal,SPIC,"1.28 fold enrichment (6-mer frequency, TF over GST control)"
same,binding signal,ELF4,"1.27 fold enrichment (6-mer frequency, TF over GST control)"
same,binding signal,ELK4,"1.27 fold enrichment (6-mer frequency, TF over GST control)"
same,binding signal,ETV2,"1.25 fold enrichment (6-mer frequency, TF over GST control)"
same,binding signal,ELF3,"1.3 fold enrichment (6-mer frequency, TF over GST control)"
same,binding signal,CRX,"1.28 fold enrichment (6-mer frequency, TF over GST control)"
same,binding signal,ETV1,"1.25 fold enrichment (6-mer frequency, TF over GST control)"
same,binding signal,ERF,"1.21 fold enrichment (6-mer frequency, TF over GST control)"
same,binding signal,ETV3L,"1.24 fold enrichment (6-mer frequency, TF over GST control)"
same,binding signal,ETS2,"1.17 fold enrichment (6-mer frequency, TF over GST control)"
same,binding signal,SPDEF,"1.36 fold enrichment (6-mer frequency, TF over GST control)"
same,binding signal,ETV7,"1.25 fold enrichment (6-mer frequency, TF over GST control)"
same,binding signal,ELF5,"1.23 fold enrichment (6-mer frequency, TF over GST control)"
same,binding signal,ETV3,"1.26 fold enrichment (6-mer frequency, TF over GST control)"
same,binding signal,ETV6,"1.23 fold enrichment (6-mer frequency, TF over GST control)"
